Screening results (PubChem)
CFTR F508del cor: correctors of CFTR F508del function in bronchial epithelial cells. CFBE cells, YFP halide quenching; stimulated with forskolin plus potentiator P3; % fluorescence drop versus neutral controls. activity (quench increase), % at 7.58 µM. 350,000 compounds, 0.36% hits;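 active = mean added fluorescence quench of at least 8% versus neutral control, with both replicates also reaching 8%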;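 also: cells transiently co-express mutant CFTR-F508del with the halide-sensitive YFP; corrector assay measuring rescue of mutant channel to the surface after 24 h compound exposure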
dFosB act-1: activators of mouse delta FosB homodimer. activation, % at 25 µM. P13346. purified delta FosB, TAMRA-CDK5 oligo fluorescence polarization; percent of positive-control signal above neutral wells. AID 493131. 340,000 compounds, 0.99% hits;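 active = mean activation above about 17%, with every replicate also reaching it, limit read from the data, passing the limit was not always enough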
Target sequence (P13346 whole entry, looked up): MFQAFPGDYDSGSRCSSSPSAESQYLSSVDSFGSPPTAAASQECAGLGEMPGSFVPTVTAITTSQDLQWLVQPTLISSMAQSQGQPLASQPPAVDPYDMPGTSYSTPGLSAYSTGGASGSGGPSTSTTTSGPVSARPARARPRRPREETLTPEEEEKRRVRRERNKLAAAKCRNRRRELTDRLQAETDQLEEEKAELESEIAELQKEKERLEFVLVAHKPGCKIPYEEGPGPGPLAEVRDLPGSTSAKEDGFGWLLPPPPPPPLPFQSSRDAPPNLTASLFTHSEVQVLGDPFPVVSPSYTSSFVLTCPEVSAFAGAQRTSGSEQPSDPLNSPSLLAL
RAD52 anneal inh: inhibitors of human RAD52 DNA annealing | recombinant RAD52 DNA annealing, FRET fluorescence | inhibition, % at 18.7 µM | 360,000 compounds, 0.46% hits | AID 651710;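 active = every replicate showing at least 50% inhibition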
PvdQ inh: P. aeruginosa PvdQ acylase inhibition; inhibition, % at 10 µM; 340,000 compounds, 0.063% hits; purified PvdQ acylase, fluorescence plate reader; in the data active = inhibition above about 30%, passing the limit was not always enough;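 also: 0% = vehicle neutral wells and 100% = reference inhibitor wells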
N-glyco inh: N-linked glycosylation inhibition. D54 ERlucT glycosylation luciferase reporter, 24 h; percent of 100 nM tunicamycin response. reporter increase, % at 12.5 µM. 360,000 compounds, 0.23% hits;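 active = mean luciferase reporter signal, scaled so untreated is 0 and the glycosylation-blocking control 100, at or above a set limit in every replicate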;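 also: luciferase carries N-glycosylation sites so blocking glycosylation raises the light; 0% = median of neutral control wells and 100% = median of 100 nM tunicamycin wells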
RAD54 branch: RAD54 (human) branch migration inhibition | AID 602329 | RAD54 Holliday junction branch migration, FAM/BHQ fluorescence | inhibition, % at 10.4 µM | 360,000 compounds, 0.14% hits | Q92698;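 active = mean normalized replicate activity at least 40 and at least half of replicates scoring 40 or more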;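 also: 0% = median of neutral control wells and 100% = median of positive control wells; inhibitors cause a drop in the FAM fluorescence signal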
dFosB act-2: delta FosB (mouse) homodimer activation; purified delta FosB, TAMRA-CDK5 oligo fluorescence polarization; normalised: neutral wells 0, positive control 100; AID 588690; 2,400 tested, under 10 active; activation, % at 24.9 µM; shares compounds with dFosB act-1;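 active = highest replicate activation at or above 34% and every replicate reaching that threshold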;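 also: higher polarization means more probe DNA bound by delta FosB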
An asterisk follows results filed as active. A selection: hits, their analogues and other compounds. The true share with any hit is near 1.5%.

C[C@@H]1CN([C@H](C)CO)C(=O)Cc2cc(NC(=O)Cc3ccccc3)ccc2O[C@H]1CN(C)S(=O)(=O)c1ccc(F)cc1 was read as CFTR F508del cor -1.2, RAD52 anneal inh -1.0 and RAD54 branch -1.9.
`Cc1cccc(C)c1NS(=O)(=O)c1ccc(NC(=O)c2ccc(Cl)c([N+](=O)[O-])c2)cc1` gave CFTR F508del cor 4.5, dFosB act-1 39.6*, RAD52 anneal inh -13.9, PvdQ inh -0.2, N-glyco inh -1.5, RAD54 branch -26.4 and dFosB act-2 -1.5.
Screening CCN(CC)c1nc(NN)nc(Nc2ccc(C)c(Cl)c2)n1 returned CFTR F508del cor -5.0, dFosB act-1 41.6*, RAD52 anneal inh 4.3, PvdQ inh -20.7, N-glyco inh 4.2 and dFosB act-2 inconclusive.
`C/C(=N\Nc1cc(C)nc(NCc2ccccc2)n1)c1ccc([N+](=O)[O-])cc1` gave CFTR F508del cor 2.2, dFosB act-1 29.7*, RAD52 anneal inh -6.4, PvdQ inh -11.6, N-glyco inh -5.5, RAD54 branch -4.4 and dFosB act-2 0.5.
Screening CCCC(=O)Nc1ccc2c(c1)C(=O)N(C)C[C@@H](OC)[C@H](C)CN(Cc1cncnc1)[C@@H](C)CO2 returned CFTR F508del cor 0.9, RAD52 anneal inh -0.1 and RAD54 branch -8.9.
For COC(=O)C[C@@H]1C[C@H]2c3cc(NC(=O)Nc4ccccc4)ccc3O[C@H]2[C@@H](CO)O1 the results were CFTR F508del cor -2.5, RAD52 anneal inh -8.3 and RAD54 branch 5.3.
Screening CNc1c(NS(=O)(=O)c2ccc(C(C)(C)C)cc2)c(=O)oc2ccccc12 returned CFTR F508del cor 0.5, dFosB act-1 60.1*, RAD52 anneal inh -13.0, PvdQ inh -15.0, N-glyco inh 0.4, RAD54 branch 0.4 and dFosB act-2 0.6.
Cc1sc(NC(=O)CSc2nnc(COc3ccc(Cl)cc3)n2C)c(C#N)c1C was read as dFosB act-1 22.3*, PvdQ inh -1.1, N-glyco inh 0.6 and dFosB act-2 2.2.
Screening CC(=O)c1ccc(OCC(=O)Nc2ccccc2C(=O)NC2CC2)cc1 returned CFTR F508del cor -2.9, dFosB act-1 30.3*, RAD52 anneal inh -10.0, PvdQ inh -20.6, N-glyco inh 1.3, RAD54 branch -7.0 and dFosB act-2 0.2.
`COc1ccc2c3c(n(C)c2c1)[C@H](CO)N(S(C)(=O)=O)CC31CCN(CC2CCCC2)CC1` gave CFTR F508del cor 0.9 and RAD52 anneal inh 4.7.
For C[C@H]1CCCCO[C@@H](CN(C)S(=O)(=O)c2cn(C)cn2)[C@@H](C)CN([C@@H](C)CO)C(=O)c2cc(NC(=O)Nc3ccccc3)ccc2O1 the results were CFTR F508del cor 0.4, RAD52 anneal inh 9.7 and RAD54 branch 4.2.
Cc1ccc(S(=O)(=O)N(C)C[C@@H]2Oc3ccc(NC(=O)NC(C)C)cc3CC(=O)N([C@@H](C)CO)C[C@@H]2C)cc1 was read as CFTR F508del cor -3.7, RAD52 anneal inh 5.2 and RAD54 branch 32.0.
Screening C[C@@H]1CN([C@H](C)CO)C(=O)Cc2cc(NC(=O)CCC(F)(F)F)ccc2O[C@H]1CN(C)Cc1ccc(C(=O)O)cc1 returned CFTR F508del cor 0.0, RAD52 anneal inh -5.0 and RAD54 branch 10.9.
CS(=O)(=O)c1ccc(Cl)c(NC(=O)Cc2c(Cl)cccc2Cl)c1 was read as CFTR F508del cor 2.6, dFosB act-1 41.0*, RAD52 anneal inh -12.9, PvdQ inh -11.0, N-glyco inh -1.3, RAD54 branch 11.3 and dFosB act-2 4.8.
For O=C(Nc1nc2ccccc2[nH]1)c1ccc([N+](=O)[O-])cc1 the results were CFTR F508del cor 1.3, dFosB act-1 3.8, RAD52 anneal inh -15.0, PvdQ inh -8.0 and N-glyco inh -8.6.
